# Assay outcomes (PubChem BioAssay)
# Mtb UGM inh – inhibitors of M. tuberculosis UDP-galactopyranose mutase | AID 504406 | purified UGM, fluorescence polarization probe displacement | P9WIQ1 | inhibition, % at 10 µM | 320,000 compounds, 0.06% hits; in the data active = inhibition above about 10%, passing the limit was not always enough; inconclusive = no clear call, values can overlap the other calls
# SSB-PriA inh – blocks PriA binding to SSB C-terminal tail; inhibition, % at 33 µM; AID 1272365; 430,000 compounds, 0.6% hits; AlphaScreen SSBct-PriA binding, biotinylated peptide; in the data active = inhibition mostly above about 37%, no sharp cut-off; inactive = mostly below about 20%
# Rv3671c inh – Rv3671c (M. tuberculosis) protease inhibition | P9WHR9 | inhibition, % at 5.96 µM | 320,000 compounds, 0.048% hits; in the data active = inhibition above about 38%;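 also: extracellular domain of Rv3671c used as enzyme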
# Target sequence (P9WHR9 whole entry, looked up, the tested form may be a part): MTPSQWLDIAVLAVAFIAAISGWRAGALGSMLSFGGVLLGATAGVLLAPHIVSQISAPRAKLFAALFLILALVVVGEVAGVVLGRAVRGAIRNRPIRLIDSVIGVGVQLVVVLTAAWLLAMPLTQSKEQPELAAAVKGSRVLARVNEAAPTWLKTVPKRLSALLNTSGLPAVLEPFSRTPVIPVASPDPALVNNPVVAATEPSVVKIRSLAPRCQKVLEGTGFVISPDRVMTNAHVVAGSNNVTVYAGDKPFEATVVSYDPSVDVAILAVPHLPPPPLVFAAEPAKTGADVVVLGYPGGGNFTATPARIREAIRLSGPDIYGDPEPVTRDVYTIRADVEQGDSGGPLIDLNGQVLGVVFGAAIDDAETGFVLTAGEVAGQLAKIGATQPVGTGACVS
# Mtb bLac sens – beta-lactam sensitization of Mtb H37Rv. M. tuberculosis H37Rv growth with meropenem, percent inhibition. inhibition, % at 25 µM. 330,000 compounds, 0.27% hits; call rule not given here;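 also: growth measured after seven days incubation then overnight dye step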
# GDH-TPI counter – inhibits GDH-TPI coupling enzymes, artifact for Mtb FBA screen; GDH-TPI coupled enzyme counterscreen, NADH absorbance; inhibition, % at 4.8 µM; AID 588335; 360,000 compounds, 1.2% hits; in the data active = inhibition above about 30%
# Mtb FBA inh – Mtb fructose-bisphosphate aldolase inhibition | purified M. tuberculosis FBA, fluorescence read-out | inhibition, % at 1 µM | 360,000 compounds, 2.3% hits; in the data active = inhibition above about 27%
# Numbers stand for hits; 0 = inactive; ? = inconclusive; - = not tested or not shown; + = active, no number; ! = a repeat was not active. In the library only some 3.2% were active in any assay of this set; here they are far more common.
SMILES,Mtb UGM inh,SSB-PriA inh,Rv3671c inh,Mtb bLac sens,GDH-TPI counter,Mtb FBA inh
Cc1cc(=O)[nH]c2cc(O)ccc12,0,0,0,0,0,+
CCC1CCc2c(sc3c2C(=O)NC(c2ccccn2)N3)C1 (stereo not given),-,0,-,-,-,-
O=C(O)c1cc(-c2ccc(O)cc2)nc2ccccc12,0,-,0,0,-,-
COc1ccc(Br)cc1C=NNc1ccccn1,-,0,-,-,-,-
O=c1cc(-c2ccccn2)nc(-c2ccccn2)[nH]1,-,152,-,-,-,-
CCc1cc2c(=O)[nH]c(-c3ccccn3)nc2s1,0,66,0,0,0,0
CCCC(=O)NC(c1ccc(OCC)cc1)c1ccc(OC)c(OC)c1 (stereo not given),0,0,0,0,0,155.7
COc1ccc(/C=C(/C#N)C(=O)Nc2cccc(C)c2C)cc1C(=O)O,0,0,0,0,37,0
COc1ccc(C2C(C#N)=C(N)Oc3n[nH]c(-c4ccccn4)c32)c(OC)c1OC (stereo not given),0,70,0,0,0,0
CN1CCc2c(sc3c2C(=O)NC(c2ccccn2)N3)C1 (stereo not given),0,85,0,0,0,0
CN(Cc1ccc(Cl)c(Cl)c1)C(=O)C1CC(=O)N(c2ccc3c(c2)OCCO3)C1 (stereo not given),-,-,-,-,0,0
O=C(CSc1ccc(-c2ccccn2)nn1)NCc1ccco1,-,71,-,-,-,-
CCOC(=O)CNc1ccc2c(c1)OCO2,11.7,0,0,0,0,0
COc1ncc(NS(=O)(=O)c2cc(C)ccc2OC)cn1,-,0,-,-,-,-
O=C(Nc1nnc(-c2ccco2)o1)c1ccc(Cl)s1,0,0,0,0,0,0
Cc1ccccc1N=C1NC(=O)CS1,0,0,0,0,0,0
COc1ccc(C(=O)N/C(=C\c2cn(C)c3ccccc23)C(=O)NCCN2CCOCC2)cc1OC,0,0,0,0,44,0
Cc1ccccc1-c1nc2scc(CCNS(=O)(=O)c3cccc([N+](=O)[O-])c3)n2n1,-,0,-,-,-,-
O=C(N/C(=C/c1ccc([N+](=O)[O-])cc1)C(=O)N1CCCC1)c1ccccc1,0,0,0,0,0,0
COc1ccc2c(c1)c1ncn(CCCN3CCOCC3)c(=O)c1n2C,0,0,0,-,0,170
O=C(NN=Cc1cc([N+](=O)[O-])ccc1N1CCOCC1)c1ccccn1,-,0,-,-,-,-
CN(C(=O)Nc1c[nH]c2ccccc12)c1ccccc1,-,0,-,-,-,-
O=C(CSc1ccc(-c2ccccn2)nn1)NC1CCCCC1,0,72!,0,0,0,0
CC=NNC(=O)CCCC(=O)NN=CC,-,0,-,-,-,-
COc1cn(CC(=O)Nc2cc(C)ccc2C)c(CN2CCN(C(C)=O)CC2)cc1=O,-,0,-,-,-,-
SMILES,Mtb UGM inh,SSB-PriA inh,Rv3671c inh,Mtb bLac sens,GDH-TPI counter,Mtb FBA inh
Fc1ccc(Nc2ccnc3ccc(Cl)cc23)c(F)c1,-,0,-,-,-,-
O=C(O)c1ccc2cc(-c3ccccc3)[nH]c2c1,0,0,0,0,0,+
O=C(CN1CCN(c2ccc3c(c2)OCO3)C1=O)Nc1nc2ccc(Cl)cc2s1,-,0,-,-,-,-
FC(F)(F)c1ccc(C=Nn2c(COc3ccccc3)n[nH]c2=S)cc1,-,0,-,-,-,-
O=c1c(NCc2ccc(F)cc2)nccn1-c1ccc(Br)cc1,-,0,-,-,-,-
CCn1cc(/C=C(\NC(=O)c2ccc(OC)c(OC)c2)C(=O)N2CCOCC2)c2ccccc21,0,0,0,0,0,0
Cn1c(C(=O)N2CCOCC2)cc2c(=O)n3ccccc3nc21,0,0,0,0,0,+
O=C1NC(=O)N(CC2CCCO2)C(=O)/C1=C/c1cccs1 (stereo not given),0,0,0,0,0,0
Cc1ccccc1-c1noc(CSc2nc(C)c(C)c(=O)[nH]2)n1,-,0,-,-,-,-
Cc1ccc(OCCOC[C@@H](O)CN2CCN(CCN3C(=O)c4cccc5cccc(c45)C3=O)CC2)cc1C,-,36,-,-,-,-
O=C1CSC(c2cn(-c3ccccc3)nc2-c2cc3ccccc3oc2=O)N1Cc1ccco1 (stereo not given),0,0,0,0,31,0
C=CCn1c(=O)[nH]c2cc(C(=O)N3CCN(c4ccc(C(C)=O)cc4)CC3)ccc2c1=O,0,0,0,0,35.6,0
O=[N+]([O-])c1ccc(Oc2ccc(/C=N/O)cc2)nc1,0,-,0,0,0,0
Cn1c(C(=O)N2CCN(C(=O)c3ccco3)CC2)cc2c(=O)n3ccccc3nc21,0,0,0,0,0,+
CN1CCc2c(sc3c2C(=O)NC(/C=C/c2ccco2)N3)C1 (stereo not given),0,0,0,0,37,0
CC(C)Sc1ccc(CC(=O)Nc2cnn(CC3CCOCC3)c2)cc1,-,0,-,-,-,-
COc1ccc(C=C2OC(=O)C(C(C)=O)=C2O)cc1,-,-,-,-,59,0
CC(C)n1cnc(S(=O)(=O)N2CCC(Oc3ccc(N(C)C)nn3)C2)c1 (stereo not given),-,0,-,-,-,-
CN(C)c1ccc(/C=N\N2C(=O)C3C4c5ccccc5C(c5ccccc54)C3C2=O)cc1 (stereo not given),-,0,-,-,-,-
Cn1cccc1-c1nc2ccc(NC(=O)c3ccco3)cc2[nH]1,0,0,0,0,0,0
S=c1[nH]c(-c2ccccc2)cn1/N=C/c1ccccc1Br,0,-,0,0,0,0
CC1=N/C(=C\c2ccc([N+](=O)[O-])cc2)C(=O)N1c1ccc(Br)c(C)c1,0,0,0,0,39,0
Cc1ccc(S(=O)(=O)c2c(C)cc(-c3ccccc3)[nH]c2=O)cc1,0,0,0,0,0,81
O=C(NC1CCCCC1)N(Cc1cc2cc3c(cc2[nH]c1=O)OCCO3)CC1CCCO1 (stereo not given),0,0,0,0,36,0
O=C1OCCN1C(=O)[C@H]1[C@H](c2ccccc2)C(c2cccc(Cl)c2)=NN1c1ccc(Br)cc1,-,0,-,-,0,54
SMILES,Mtb UGM inh,SSB-PriA inh,Rv3671c inh,Mtb bLac sens,GDH-TPI counter,Mtb FBA inh
CCCc1cc(NCCOCCO)n2c(nc3ccccc32)c1C#N,-,-,-,-,0,+
CC(Oc1ccc2c(c1)oc(=O)c1ccccc12)C(=O)NCCN1CCOCC1 (stereo not given),0,0,0,0,0,60.0
O=[N+]([O-])c1ccc(C=NNc2ccc(S(=O)(=O)O)cc2)cc1,-,0,-,-,31,0
CC(C)OC(=O)C1C2C=CC3(CN(Cc4cccs4)C(=O)C13)O2 (stereo not given),0,0,0,0,0,123
COC(=O)c1cccc2c1NC(=O)C2=O,0,0,0,0,0,0
Cc1cccc(NC(=O)C2CC(=O)NC(=NN=Cc3ccco3)S2)c1 (stereo not given),-,0,-,-,-,-
CC(=O)N1CCN(Cc2nc(-c3ccc(F)cc3)cs2)CC1,-,0,-,-,-,-
Cc1ccccc1-n1c(O)c(C=Nc2ccc(N(C)C)cc2)c(=O)[nH]c1=O,0,0,0,?,43,0
O=C(COc1ccccc1F)Nc1ccc2c(c1)CN(C(=O)C1CC1)CC2,-,0,-,-,-,-
Clc1ccc(Br)c(-c2nc3ccccc3[nH]2)c1,-,-,-,-,0,0
